FBPA coupling cs = coupling enzyme interference in Giardia aldolase counter-screen. hit rate 0.67% among 290,000. coupling enzyme system counterscreen, AmpLite Red fluorescence. activity change, negative = inhibition, % at 58.2 µM, hits read low; in the data active means activity change below about -30%
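Counterscreen of the coupled detection system alone, without aldolase: glyceraldehyde-3-phosphate coupling enzymes plus AmpLite Red readout. Compounds at 57.5 uM final, 10 min RT preincubation, 20 min RT reaction, fluorescence 525/598 nm.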
Tau FP inhib = inhibitors of human tau fibril formation. P10636. K18 P301L tau heparin fibrillization, Alexa594 FP, 6 h. Potency, µM (doses to about 57.7 µM), actives largely listed as inhibitors. hit rate 0.39% among 280,000; further: nearly all actives have a fitted effect of over 55% in size
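Recombinant K18 P301L […], labeled with Alexa 594 at 0.24 uM over 15 uM unlabeled; heparin inducer 20 uM final; 37 C, 6 hr; FP endpoint.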
Tau ThT inhib = inhibitors of human tau fibril formation, thioflavin T binding; P10636; recombinant tau K18 P301L, heparin-induced fibrillization, ThT fluorescence; Potency, µM (series often up to 57.4 µM), most hits filed as inhibitors; hit rate 2.1% among 270,000; further: nearly all actives have a fitted effect of over 55% in size
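Using a mix of unlabeled (15 uM) and Alexa 594-labeled (0.24 uM) tau K18 P301L, heparin-triggered fibrillization over 6 hr at 37 C was scored by ThT fluorescence.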
Tau fluor counter = counter-screen for tau fibril formation inhibitors. tau K18 P301L (four-repeat tau fragment) Alexa594 fluorescence, heparin fibrillization. Potency, µM (top dose mostly 57.7 µM). hit rate 0.93% among 280,000; further: nearly all actives have a fitted effect of over 55% in size
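Human K18 P301L tau (15 uM unlabeled plus 0.24 uM Alexa 594-labeled, final) in 100 mM sodium acetate pH 7 was mixed with compound and 20 uM heparin and incubated 6 hr at 37 C.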
USP1-UAF1 inh = inhibitors of human USP1/UAF1 deubiquitinase. O94782. hit rate 0.23% among 390,000. AID 743255. Potency, µM (series often up to 57.1 µM), most hits filed as inhibitors. recombinant USP1/UAF1, Ub-Rhodamine cleavage fluorescence; further: nearly all actives have a fitted effect of over 60% in size
Target sequence (O94782 whole entry, looked up): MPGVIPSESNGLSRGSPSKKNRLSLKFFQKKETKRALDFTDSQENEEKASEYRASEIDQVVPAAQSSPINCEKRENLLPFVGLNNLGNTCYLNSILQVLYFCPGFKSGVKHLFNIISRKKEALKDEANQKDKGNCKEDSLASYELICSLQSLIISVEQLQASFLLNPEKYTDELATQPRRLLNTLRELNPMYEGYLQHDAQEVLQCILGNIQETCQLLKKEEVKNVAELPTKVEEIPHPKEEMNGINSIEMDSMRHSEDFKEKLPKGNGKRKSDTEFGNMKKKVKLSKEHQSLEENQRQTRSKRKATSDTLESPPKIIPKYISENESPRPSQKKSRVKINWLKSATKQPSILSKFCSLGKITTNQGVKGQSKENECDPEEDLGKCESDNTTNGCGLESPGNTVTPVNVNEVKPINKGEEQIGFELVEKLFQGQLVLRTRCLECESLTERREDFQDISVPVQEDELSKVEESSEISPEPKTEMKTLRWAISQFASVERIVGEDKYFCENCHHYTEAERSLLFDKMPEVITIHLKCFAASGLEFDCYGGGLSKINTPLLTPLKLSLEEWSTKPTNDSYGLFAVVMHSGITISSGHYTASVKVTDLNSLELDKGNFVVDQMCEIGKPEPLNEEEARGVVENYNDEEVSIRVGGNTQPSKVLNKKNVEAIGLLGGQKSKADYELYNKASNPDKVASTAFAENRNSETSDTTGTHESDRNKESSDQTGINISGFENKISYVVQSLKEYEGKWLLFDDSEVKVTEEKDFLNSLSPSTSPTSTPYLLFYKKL
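1 nM enzyme complex + cpd, 15 min RT; start with Ub-Rho 150nM final; kinetic fluorescence ex 480/em 540, 6 reads q60 s. Buffer 50mM HEPES pH 7.8, 0.5mM EDTA, 0.1 mg/ml BSA, 1mM TCEP, 0.01% Tween-20.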
Hits are given with their value; [ ] = another dose, or the depositor's remark. This is a sample that favours compounds with a hit; in the whole collection about 2.3% have one here. Unless noted, the call rests on the fitted dose curve; in most records, active means well fitted curve in the direction sought with a large enough effect; inconclusive means small, poorly fitted or top-dose-only effect, or another doubt; inactive means no such curve, though single readings can be large; an effect the other way counts as inactive or inconclusive.

Screening CC(C)(C)N=C1C([N+](=O)[O-])=CC=C2C1=NC1(CCCCC1)N2O returned FBPA coupling cs -46, Tau FP inhib inactive, Tau ThT inhib inactive, Tau fluor counter inactive and USP1-UAF1 inh inactive.
O=c1[nH]sc2ccccc12 was read as FBPA coupling cs inactive, Tau FP inhib 25µM, Tau ThT inhib 11µM, Tau fluor counter inactive and USP1-UAF1 inh inactive.
`COc1ccc(NC(=O)[C@@H]2[C@@H]3C(=O)N(C4CCCCC4)C(=O)[C@@H]3C3c4ccccc4C=CN32)cc1` (some centres not stated) gave FBPA coupling cs -31, Tau FP inhib inactive, Tau ThT inhib inconclusive, Tau fluor counter inactive and USP1-UAF1 inh 32µM.
CCOC(=O)c1ccc(CC(=O)c2ccc(O)c(O)c2O)o1 was read as FBPA coupling cs -48, Tau FP inhib 22µM, Tau ThT inhib 16µM, Tau fluor counter inconclusive and USP1-UAF1 inh inactive.
O=C(N/N=C/c1c[nH]c2ccccc12)c1cc(-c2ccccc2)n[nH]1 was read as FBPA coupling cs inactive, Tau FP inhib inactive, Tau ThT inhib inconclusive, Tau fluor counter 25.1µM[quencher] and USP1-UAF1 inh inconclusive.
Screening N#C/C(=C\c1ccc(O)c([N+](=O)[O-])c1)c1nc2ccccc2s1 returned FBPA coupling cs inactive, Tau FP inhib inactive, Tau ThT inhib 2.2µM, Tau fluor counter inconclusive and USP1-UAF1 inh inconclusive.
Cc1ccc(/C=C2\SC(=S)N(C3CCS(=O)(=O)C3)C2=O)cc1 (configuration not stated) was read as FBPA coupling cs inactive, Tau FP inhib inconclusive, Tau ThT inhib inconclusive, Tau fluor counter inactive and USP1-UAF1 inh inactive.
Screening Cc1ccc(C2C(C#N)=C(N)SC(N)=C2C#N)cc1 returned FBPA coupling cs inactive, Tau FP inhib inactive, Tau ThT inhib inconclusive, Tau fluor counter inconclusive and USP1-UAF1 inh inconclusive.
For c1ccc(-n2cnc3cc(NCc4ccccn4)ccc32)cc1 the results were FBPA coupling cs inactive, Tau FP inhib inactive, Tau ThT inhib inactive, Tau fluor counter inactive and USP1-UAF1 inh inactive.
Screening O=C1c2cccc3cccc(c23)C(=O)N1/N=C/c1ccc(O)cc1O returned FBPA coupling cs inactive, Tau FP inhib inactive, Tau ThT inhib inactive, Tau fluor counter inactive and USP1-UAF1 inh inactive.
Screening C[C@@H]1CN([C@H](C)CO)S(=O)(=O)c2ccc(Br)cc2O[C@@H]1CN(C)Cc1ccc(C(=O)O)cc1 returned USP1-UAF1 inh inactive.
For O=C(N/N=C/c1ccc([N+](=O)[O-])o1)c1cc2c(ccc3ccccc32)o1 the results were FBPA coupling cs inactive, Tau FP inhib inactive, Tau ThT inhib 1.12µM, Tau fluor counter inconclusive and USP1-UAF1 inh inactive.
O=C(CSc1ccc(-c2ccccn2)nn1)c1ccc([N+](=O)[O-])cc1 was read as FBPA coupling cs inactive, Tau FP inhib inactive, Tau ThT inhib 16µM, Tau fluor counter inactive and USP1-UAF1 inh inactive.
For Cc1nc(S/C(=C/c2ccc(-c3cc(Cl)ccc3C)o2)C(=O)O)n[nH]1 the results were FBPA coupling cs inactive, Tau FP inhib inactive, Tau ThT inhib 11µM, Tau fluor counter inactive and USP1-UAF1 inh inactive.
For CC1Cn2c(C(=O)NCc3cccc(Br)c3)cc3cccc(c32)S1 (configuration not stated) the results were Tau FP inhib inconclusive, Tau ThT inhib inactive, Tau fluor counter inconclusive and USP1-UAF1 inh inactive.
For Cc1ccc(N2CCOCC2)c2c1C(=O)c1ccccc1C2=O the results were FBPA coupling cs inactive, Tau FP inhib inactive, Tau ThT inhib inactive, Tau fluor counter inactive and USP1-UAF1 inh inactive.
Screening CC(C)(C)c1ccc(Oc2ccc(NC(=O)c3cccs3)cn2)cc1 returned FBPA coupling cs inactive, Tau FP inhib 28µM, Tau ThT inhib inactive, Tau fluor counter inconclusive and USP1-UAF1 inh inactive.
For COc1ccccc1CNC(=O)c1ccc(C)c(-n2cnc3cccnc32)c1 the results were Tau FP inhib inactive, Tau ThT inhib inactive, Tau fluor counter inactive and USP1-UAF1 inh inactive.
For C[C@H](CC[C@@H]1OC1(C)C)C1CC[C@H]2[C@@H]3CC=C4C[C@@H](O)CC[C@]4(C)[C@H]3CC[C@]12C (some centres not stated) the results were Tau FP inhib inactive, Tau ThT inhib inactive and Tau fluor counter inactive.
For CCOC(=O)c1ccccc1NC(=O)c1sc2ncn(CC)c(=O)c2c1C the results were Tau FP inhib inactive, Tau ThT inhib inactive, Tau fluor counter inactive and USP1-UAF1 inh inactive.
For COc1cc(SC#N)ccc1N=Cc1c(C)[nH]n(-c2ccc(C)c(C)c2)c1=O the results were FBPA coupling cs inactive, Tau FP inhib inconclusive, Tau ThT inhib 18µM, Tau fluor counter inactive and USP1-UAF1 inh inactive.
Screening O=[N+]([O-])c1ccc(Cl)c2cccnc12 returned FBPA coupling cs inactive, Tau FP inhib inactive, Tau ThT inhib inactive, Tau fluor counter inactive and USP1-UAF1 inh inactive.
Cc1ccc(NC(=O)CN2C(=O)CC(c3ccco3)Sc3ccccc32)cc1Cl (configuration not stated) was read as Tau FP inhib inactive, Tau ThT inhib inactive, Tau fluor counter inactive and USP1-UAF1 inh inactive.
`COCCNC(=O)CCc1nnc2ccc(N3CCC(C)CC3)nn12` gave FBPA coupling cs inactive and USP1-UAF1 inh inactive.
Screening COc1cccc(OCCNc2cc(N3CCOCC3)ccc2[N+](=O)[O-])c1 returned FBPA coupling cs inactive, Tau FP inhib inactive, Tau ThT inhib 11µM, Tau fluor counter inconclusive and USP1-UAF1 inh inactive.
`CCCCCn1c(NC(=O)c2ccco2)c(S(=O)(=O)c2ccc(C)cc2)c2nc3ccccc3nc21` gave FBPA coupling cs inactive, Tau FP inhib inactive, Tau ThT inhib inconclusive, Tau fluor counter inconclusive and USP1-UAF1 inh inconclusive.
COc1cccc(N=Cc2ccc(O)cc2O)c1 was read as FBPA coupling cs inactive, Tau FP inhib inactive, Tau ThT inhib inconclusive, Tau fluor counter inconclusive and USP1-UAF1 inh inactive.
Screening COc1cc(/C=C2\SC(c3ccccc3)=NC2=O)cc(Cl)c1O returned FBPA coupling cs inactive, Tau FP inhib inconclusive, Tau ThT inhib 4.5µM, Tau fluor counter inconclusive and USP1-UAF1 inh inconclusive.
For COc1ccc(/C=C/C(=O)c2ccncc2)c2ccccc12 the results were FBPA coupling cs -43, Tau FP inhib inconclusive, Tau ThT inhib 16µM, Tau fluor counter inactive and USP1-UAF1 inh inconclusive.
Cc1nc(N)sc1-c1csc(Nc2ccccn2)n1 was read as FBPA coupling cs inactive, Tau FP inhib inconclusive, Tau ThT inhib 13µM, Tau fluor counter 14µM[quencher] and USP1-UAF1 inh inactive.
For Cc1ccccc1CN1C(=O)c2ccccc2Sc2ccc(C(=O)N3CCOCC3)cc21 the results were Tau FP inhib inactive, Tau ThT inhib inactive, Tau fluor counter inactive and USP1-UAF1 inh inactive.

Screens: PubChem, National Center for Advancing Translational Sciences (NCATS)
